High-throughput results as filed in PubChem BioAssay.
RGS8-Gao reg: human RGS8-Galphao interaction regulation. P09471. multiplexed bead flow cytometry, RGS8-Galphao binding; actives lie on both sides. response (percent of control binding), % at 10 µM. actives 0.34% (n = 220,000). AID 1423; in the data active means response below about 60% or above about 140%; inactive means in between;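 further: Galphao activated as the GDP aluminium fluoride complex binding bead-coupled RGS8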
Target sequence (P09471 whole entry, looked up): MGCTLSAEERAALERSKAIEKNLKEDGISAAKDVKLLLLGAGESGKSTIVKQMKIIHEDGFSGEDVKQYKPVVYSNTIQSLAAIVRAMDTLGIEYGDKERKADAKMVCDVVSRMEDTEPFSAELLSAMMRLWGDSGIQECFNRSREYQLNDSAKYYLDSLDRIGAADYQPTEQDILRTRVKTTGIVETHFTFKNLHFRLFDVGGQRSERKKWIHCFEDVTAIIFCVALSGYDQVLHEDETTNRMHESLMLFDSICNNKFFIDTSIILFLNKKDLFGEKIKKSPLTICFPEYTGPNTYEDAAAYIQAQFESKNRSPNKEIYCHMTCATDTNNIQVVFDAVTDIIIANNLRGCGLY
GSH fluor: compound fluoresces at 488/530 nm on GSH beads; GSH beads flow cytometry, compound fluorescence 488/530 nm; stronger effect = higher value; actives 0.25% (n = 190,000); fluorescence (KMESF) at 10 µM; AID 1776; in the data active means fluorescence above about 89;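 further: glutathione beads carrying GST-tagged Bcl family fusion proteins plus one bare bead set; values are compound well signal with DMSO vehicle wells as background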
RGS16-Gao HTS: modulates binding between human RGS16 and Galphao; O15492+P09471; bead-based flow cytometry RGS16-Galphao binding, fluorescence; actives lie on both sides; binding response (% of control), % at 10 µM; actives 0.38% (n = 220,000); call rule not given here;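 further: Galphao activated by GDP with aluminum fluoride before binding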
Avidin fluor: avidin bead compound fluorescence profile; Avidin beads, compound fluorescence 488/530 nm, flow cytometry; stronger effect = higher value; actives 0.38% (n = 220,000); AID 1775; fluorescence (KMESF) at 10 µM; in the data active means fluorescence above about 47
RGS4-Gao reg: modulates binding of RGS4 to human Galphao; Multiplexed bead flow cytometry; actives lie on both sides; binding response (% of control), % at 10 µM; actives 0.33% (n = 220,000); AID 1415; in the data active means binding response below about 49% or above about 150%; inactive means in between;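 further: fluorescent Galphao activated with aluminum fluoride binding bead-coupled RGS4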
RGS7-Gao reg: human RGS7-Galphao interaction regulation. P09471. Multiplexed bead flow cytometry, RGS7-Galphao binding; actives lie on both sides. binding response (% of control), % at 10 µM. actives 0.35% (n = 220,000); in the data active means binding response below about 49% or above about 150%; inconclusive means no clear call, values can overlap the other calls; inactive means in between;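 further: fluorescent Galphao held in activated GDP-AlF4 state binding bead-coupled RGS7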
Numbers without * were called inactive; ? = inconclusive; / = no result given. Hits are enriched below; roughly 1.2% of the tested compounds scored in any of these assays.

SMILES | RGS8-Gao reg | GSH fluor | RGS16-Gao HTS | Avidin fluor | RGS4-Gao reg | RGS7-Gao reg
Cc1ccccc1-n1cnnc1SCC(=O)N1CCN(c2ccccc2)CC1 | 101 | 15 | 102 | 50* | 104 | 107
Cc1cc(NC(=O)C2(c3ccccc3)CCCC2)no1 | 113 | 16 | 160 | 59* | 136 | 135
Cn1c2ccccc2c2c(C(=O)N3CCN(c4ccccn4)CC3)cn(C3CCCC3)c(=O)c21 | 102 | 13 | 107 | 9 | 103 | 103
CCn1c(CC(=O)Nc2ccc(C)cc2)nnc1SCC(=O)NCCc1ccccc1 | 101 | 15 | 106 | 49* | 104 | 111
CCCCN(Cc1cc2cc(OC)ccc2[nH]c1=O)C(=O)c1ccco1 | 103 | 11 | 101 | 5 | 106 | 107
O=C(CN1C(=O)c2ccccc2C1=O)OCC(=O)N1CCc2ccccc2C1 | 99 | 268* | 103 | 8 | 100 | 96
COc1ccc2nc(Nc3nc(CSc4nnnn4-c4ccccc4)cc(=O)[nH]3)nc(C)c2c1 | 98 | 33 | 104 | 95* | 109 | 135
CCn1c(=O)n(CC(=O)N2CC(C)CC(C)C2)c(=O)c2ccccc21 (configuration not stated) | 100 | 11 | 97 | 33 | 101 | 98
Cc1onc(-c2ccccc2Cl)c1C(=O)OCC(=O)Nc1ccc2c(c1)OCO2 | 105 | 263* | 103 | 7 | 104 | 105
CCOC(=O)C1=C(Cc2ccc(OC)cc2)C(=O)c2ccccc2C1=O | 74 | 63 | 57 | 1 | 73 | 74
COc1ccc(C2=NN(CN3C(=O)C(=O)c4ccccc43)C(c3ccc(OC)cc3)C2)cc1 (configuration not stated) | 97 | 24 | 98 | 4 | 95 | 98
CCCNC(=O)c1ccccc1NC(=O)c1ccccc1N(C)S(=O)(=O)c1ccc(C)cc1 | 76 | / | 37 | 5 | 89 | 89
Cc1nnc(-c2cnn(-c3ccccc3)c2N)n1Cc1ccncc1 | 100 | 13 | 106 | 78* | 105 | 122
COc1cccc2cc(C(=O)N3CCCCC3C)c(=O)oc12 (configuration not stated) | 110 | 120* | 109 | 5 | 113 | 110
CCc1ccc(S(=O)(=O)/N=C2\C=CC(=O)c3ccccc32)cc1 | 87 | 10 | 78 | 11 | 93 | 89
O=C(NC1CCCc2ccccc21)c1cccnc1 (configuration not stated) | 101 | 256* | 106 | 7 | 102 | 103
O=C(NNC(=O)c1ccc([N+](=O)[O-])cc1)NC1CCCCC1 | 98 | / | 97 | 8 | 99 | ?
O=C(Cn1cc(C(F)(F)F)ccc1=O)Nc1cccc(S(=O)(=O)N2CCOCC2)c1 | 101 | 11 | 99 | 96* | 106 | 136
CS(=O)(=O)N1CCN(c2ccccc2F)CC1 | 97 | 32 | 83 | 8 | 98 | 93
COc1nc(N/N=C/c2ccc(C)cc2)nc(N2CCCCC2)n1 | 104 | 17 | 107 | 17 | 103 | 102
CCOC(=O)C(NC(=O)CC)(Nc1nc2c(s1)CCCC2)C(F)(F)F (configuration not stated) | 106 | 156* | 111 | 7 | 116 | 107
CC(=O)N1c2ccccc2NC2=C(C(=O)CCC2)C1c1cccnc1 (configuration not stated) | 96 | 19 | 105 | 49* | 97 | 105
COC(=O)C(Cc1csc2ccc(Cl)cc12)NC(=O)c1ccc(Cl)cc1 (configuration not stated) | 100 | / | 102 | 11 | 102 | ?
O=C(COc1ncnc2ccccc12)N1CCN(S(=O)(=O)c2ccc(Cl)cc2)CC1 | 100 | 264* | 102 | 9 | 98 | 102
CCC(C)NS(=O)(=O)c1ccc(OCC(=O)NCc2cccnc2)cc1 (configuration not stated) | 95 | 257* | 64 | 4 | 103 | 104
COc1ccc(-c2cc(C(=O)Nc3c(C)nn(Cc4ccc(Cl)cc4)c3C)no2)cc1 | 111 | 49 | 165 | 50* | 146 | 135
CC(=O)NC1C2CN3CCN(C2)CC1(Cc1ccccc1)C3 (configuration not stated) | 102 | 22 | 101 | 11 | 98 | 100
COc1ccc(NC(=O)c2coc3ccccc23)cc1OC | 97 | 259* | 99 | 6 | 97 | 98
CN(C)C(=O)NC(NC(=S)Nc1ccccc1)C(Cl)(Cl)Cl (configuration not stated) | 91 | 12 | 97 | 8 | 95 | 85
CCOc1ccc(-c2nn[nH]n2)cc1 | 103 | 275* | 106 | 8 | 101 | 105
